Screening results (PubChem)
Hits are enriched below; roughly 3.2% of the tested compounds scored in any of these assays.
H9c2 protect: myocardial damage modulation in H9c2 cells; H9c2 cardiomyocytes, H2O2 injury protection, ATPLite, 2 h; protection from H2O2 cell death, % at 20 µM; actives 0.63% (n = 360,000); AID 588492;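 active means compounds giving at least 50% protection of heart cells from peroxide-induced death in the single-dose screen, raw or plate-pattern-corrected value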;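 further: 0% = DMSO wells with peroxide and 100% = DMSO wells without peroxide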
CRFR2-BP ag: CRF-BP/CRF-R2 complex agonism; HEK293 CRF-R2/CRF-BP, calcium dye fluorescence (FLIPR); percent of saturating CRF peptide response; activation, % at 13.2 µM; actives 0.46% (n = 350,000);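 active means activation of at least 50%, plus an integration ratio under a set limit after plate pattern correction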;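 further: plate controls were neutral control wells without compound for no effect and CRF at EC100 for full effect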
aDG glyco act: increases alpha dystroglycan glycosylation; Pro5-aDG cells, alpha-DG glycosylation AlphaScreen (IIH6); 0% Pro5, 100% B10-LARGE cell signal; activation, % at 10 µM; actives 0.22% (n = 360,000); AID 624168;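 active means activation of at least 8% versus controls, or a plate z-score of at least 8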;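 further: Pro5 are CHO cells carrying HIG-tagged alpha-DG that lacks glycosylation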
CRFR2-BP antag: CRF-BP/CRF-R2 complex antagonism; HEK293 CRF-R2/CRF-BP, CRF-induced calcium fluorescence; inhibition, % at 11.8 µM; actives 0.59% (n = 350,000);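 active means inhibition of the ligand-induced calcium signal above about 50% at the single tested concentration, limit read from the data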
FAS TE block: FAS thioesterase (human) inhibition; recombinant FAS-TE, OMFH fluorogenic substrate, fluorescence endpoint; inhibition, % at 15 µM; actives 0.67% (n = 360,000);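 active means compounds whose normalised, plate-corrected inhibition of enzyme fluorescence in the single-dose primary screen is 50% or more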;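 further: 0% = DMSO with enzyme and 100% = substrate without enzyme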
PfGluPho inh: PfG6PD (Plasmodium falciparum) enzyme inhibition | PfGluPho enzyme, NADPH resazurin-diaphorase fluorescence | inhibition, % at 20 µM | AID 504690 | actives 0.78% (n = 350,000);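 active means inhibition reaching at least a set limit at 20 µM in the primary screen, cut at about 59% in these data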;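 further: 0% = DMSO wells with substrate and 100% = DMSO wells lacking glucose-6-phosphate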
Numbers without * were called inactive; . = not tested or not shown; ! = not confirmed by another sample.

SMILES	H9c2 protect	CRFR2-BP ag	aDG glyco act	CRFR2-BP antag	FAS TE block	PfGluPho inh
COc1ccc(C(=O)/C(C#N)=N/Nc2cccc([N+](=O)[O-])c2)cc1	-26	28	0	57*	13	-20
COc1ccc(C(=O)N/C(=C\c2ccco2)C(=O)OCc2ccco2)cc1	-2	2	0	14	3	-11
CN(C)C1CN(Cc2cn(Cc3cccc(C(F)(F)F)c3)nn2)S(=O)(=O)C1 (stereo unspecified)	.	.	0	.	-12	.
Cc1c(N=C2N=C(NC(=O)c3ccc(F)cc3)c3ccccc32)c(=O)n(-c2ccccc2)n1C	-19	65*	0	-54	-30	1
CC(/C=N/Nc1nc(C)cc(C)n1)=C\c1ccc(C(C)C)cc1	1	-2	1	61*	12	9
CCCNc1ncnc2c1cnn2C1CCCCO1 (stereo unspecified)	2	2	0	6	-9	-2
Cc1ccc(/C=C2\SC(=S)N(CCCC(=O)NNC(=O)c3ccccc3O)C2=O)cc1	55*	-1	0	-17	10	-43
COc1ccc(Cc2nnc(NC(=O)Nc3ccc(C)cc3)s2)cc1OC	-4	2	0	83*	-3	-2
O=C(CCc1nc2ccccc2c(=O)[nH]1)N1CCN(S(=O)(=O)c2ccc(F)cc2)CC1	86*	1	0	-6	-6	2
CCCCNC(=O)CCc1nc2cccnc2n1Cc1ccc(OC)cc1	3	-2	0	69*	-5	17
Cc1nn(CC(=O)N(C)C2(C#N)CCCCC2)c(C)c1[N+](=O)[O-]	8	111*	0	-75	-4	-2
N#C/C(=C\c1ccc(O)c(O)c1)C(=O)Nc1cccc2ncccc12	55*	22	0	-34	2	17
CC(C)(C)OC(=O)NCCCCCNC(=O)c1[nH]cnc1C(=O)Nc1ccccc1	35	-1	0	-4	13	9
CCOc1cc(-c2cn(S(=O)(=O)c3cccc4nsnc34)nc2N)cc(OCC)c1OCC	-2	-2	0	70*	16	4
CC(=O)N1CCN(S(=O)(=O)c2cccc(C(=O)NCc3ccc(F)cc3)c2)CC1	-7	2	1	89*	-5	-7
Cc1nn(CC(C)C)c2sc(C(=O)NC3CC(C)(C)NC(C)(C)C3)cc12	10	-2	0	4	-8	-14
Nc1nn2c(-c3ccccc3)cc(=O)[nH]c2c1N=Nc1ccc(O)cc1	28	97*	0	-105	3	1
O=C1c2sc3nc4n(c(=O)c3c2CCC1Br)CCCCC4 (stereo unspecified)	-1	2	-1	-18	-1	80*
O=C(NC1=NCCS1)C1Cc2ccccc2CN1C(=O)c1ccccc1 (stereo unspecified)	7	-2	0	2	-12	28
CCOC(=O)C1=C(Cc2ccc(F)cc2)C(=O)c2ccccc2C1=O	-18	20	0	-39	35	98*
S=C(Nc1cccc(Cl)c1)Nc1cccc2cnccc12	4	2	5	0	8	95*
N#C/C(=C\c1ccc(O)c(O)c1)C(=O)Nc1ccccc1	55*	6	-1	-41	5	-8
Cc1ccccc1C(=O)N1CCC2CC1c1cc(Cl)ccc12 (stereo unspecified)	3	1	0	-4	1	-18
CCCCN1CCCCC1(C)C(=O)NCc1ccc2c(c1)OCO2 (stereo unspecified)	0	.	0	.	-4	.
Cc1cc(C)cc(N(C(=O)Cc2cccs2)C(C(=O)NC2CCCCC2)c2ccccn2)c1 (stereo unspecified)	0	0	0	-18	11	-18
SMILES	H9c2 protect	CRFR2-BP ag	aDG glyco act	CRFR2-BP antag	FAS TE block	PfGluPho inh
CCOc1ccccc1-n1c(C)nc2cc(C(=O)O)ccc21	2	1	0	70*	-3	-7
C[C@H](CO)N1C[C@H](C)[C@@H](CN(C)C(=O)Nc2ccc(C(F)(F)F)cc2)Oc2c(NC(=O)Nc3ccc4c(c3)OCO4)cccc2C1=O	6	0	0	-11	75*	21
C=CCN1C(=O)/C(=C\C=C2\N(C)c3ccccc3C2(C)C)SC1=S	-22	104*	1	-68	-54	3
NS(=O)(=O)c1cccc(NC(=O)COC(=O)Cc2n[nH]c(=O)c3ccccc23)c1	52*	1	0	-14	-5	-6
CCOc1ccc(C(C(=O)NCC2CCCO2)N(C(=O)c2snc(C(N)=O)c2N)c2ccccc2F)cc1 (stereo unspecified)	61*	-2	0	4	6	8
CCOC(=O)C1C(C(=O)OC)=C(C(=O)OC)c2ccccc2N1S(=O)(=O)C(F)(F)F (stereo unspecified)	8	1	0	0	-10	10
Cn1c(=O)c(C(=O)NCc2ccccc2Cl)c(O)c2ccccc21	13	1	0	65*	1	-14
C[C@@H]1CN([C@H](C)CO)C(=O)CCCn2nncc2CO[C@@H]1CN(C)C(=O)c1ccccc1	-5	0	0	-5	-10	-8
C[C@@]12C(=O)N(Cc3ccccc3)CC(=O)N1[C@H]1c3ccccc3OC[C@@H]1[C@@H]2c1ccccc1	0	1	1	-4	25	-18
ON1C(c2ccc(Cl)cc2Cl)N(O)[C@H]2CCCC[C@H]21 (stereo partly specified)	-2	-2	0	51*	-11	-22
COC(=O)c1ccc(CC(=O)c2nc3ccccc3s2)cc1	-1	2	0	18	5	-13
Cc1ccn2cc(CCNC(=O)COc3ccccc3)nc2c1	4	-6	0	8	-3	4
Cc1ccc(Nc2nc(N3CCOCC3)nc(N3CCOCC3)n2)cc1C	-2	0	2	-8	3	16
N#CC1(NC(=O)COC(=O)Cn2[nH]c(=O)c3ccccc3c2=O)CCCCC1	74*	0	0	-4	-5	-9
COc1ccc(C(CNC(=O)c2[nH]c(C)c(C(C)=O)c2C)N2CCOCC2)cc1 (stereo unspecified)	0	-1	0	-2	-6	-8
O=C(NNc1cccc(Cl)c1)c1cccnc1Cl	1	-2	1	16	1	20
CCCOc1ccc(CSc2nc3ccccc3[nH]2)cc1	-17	2	4.4*	45	17	5
CCn1c(N2CCN(C(=O)c3ccco3)CC2)nc2ccccc21	-1	0	0	1	-1	-1
CCc1ccccc1NC(=O)CCS(=O)(=O)c1ccc2c(c1)CCCN2C(C)=O	5	-1	0	14	-5	5
Cc1ccc(C)n1NC(=O)c1ccccc1O	-8	3	0	80*	-5	-33
O=C1NC(=S)N/C1=C\c1ccccc1OCc1ccc(C(=O)O)cc1	-1	1	0	-6	-8	-7
COc1cc(-c2cc(NC(C)=O)c3ncc(-c4ccc(C(C)=O)cc4)n3c2)cc(OC)c1OC	61*	.	0	.	20	.
N#Cc1sc(C(N)=O)c(-c2ccccc2)c1-c1ccccc1	-7	-1	0	-9	-1	-10
Cn1c(=O)c2[nH]c(NN=Cc3ccccc3)nc2n(C)c1=O	16	-6	0	9	-7	7
